Measured values from PubChem BioAssay (NCI).
This is part of a sample that, as a whole, favours compounds with a hit. Of some 83,000 tested, about 20% had one in any assay.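 Growth was measured after 48 h exposure to one concentration of compound in 96-well plates. Values under 10 count as active.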 A number with no mark means an inactive call. Calls of active or inactive are those of the source.

System: SNB-75 CNS
Test: NCI-60 one-dose screen, 48 h (100 = growth as untreated, 0 = no growth, -100 = all killed)
Conditions: 10 µM unless noted
Description: Growth inhibition of the SNB-75 human tumor cell line is measured as a screen for anti-cancer activity. Cells are grown in 96 well plates and exposed to the test compound for 48 hours. Compounds are tested at a single concentration, which is 10^-5 M for most compounds. The reported endpoint is percent growth (GI% or GIPRCNT), where numbers from 0 - 100% represent growth inhibition, and numbers from -100% - 0 represent cell death. For example, a value of 40 represents 60% growth inhibition. A value of 0 means no net growth occurred over the course of the experiment. A value of -40 indicates 40% of cells at the beginning of the experiment died by the end of the experiment. A value of -100 means all cells are dead at the end of the experiment.
NCI-60 Human Tumor Cell Lines Screen was performed using the standard one-dose NCI protocol, which is described in more detail at https://dtp.cancer.gov/discovery_development/nci-60/default.htm.
Compounds with GIPRCNT values below 10 were considered active. Activity score was based on GIPRCNT using the following formula: […]
Score is 0 for GIPRCNT values of 100 or above, 50 for GIPRCNT values of 0, and 100 for GIPRCNT values of -100.

First: COc1cc(OC)cc(C2C3=C(COC3=O)Nc3cc(OC)ccc32)c1 (stereo not given)
Second: COc1ccc(Cn2nc3c(c2-c2cc(OC)c(OC)c(OC)c2)-c2oncc2CC3)cc1
The growth of the first is lower: 40.7% for the first, 62.6% for the second.

Going from `C=C1C(=O)O[C@H]2[C@H]1CC/C(CNC(=O)/C=C/c1ccc(Br)cc1)=C\CC[C@@]1(C)O[C@@H]21` to `COc1ccccc1/C=C1\Oc2cc(OCCCN3CCCC3)ccc2C1=O`, the growth rises from 48.9% to 83.5%.

First: Fc1ccccc1CSc1ncnc2nc[nH]c12
Second: CSc1nc(O)c(-c2ccccc2)c(=O)[nH]1
The growth of the first is higher: 105% for the first, 97.1% for the second.

First: COc1cc2c(cc1[N+](=O)[O-])-c1ccc([N+](=O)[O-])cc1/C2=N\O
Second: COc1cc(C(=O)/C=C/c2c(C)n([O-])c3ccc(Cl)cc3[n+]2=O)cc(OC)c1OC
The growth of the first is higher: 75.5% for the first, 60.4% for the second.

Compared with `COc1ccc(C(=O)c2cc(C)c(OC)c(C)c2)c(OC)c1O`, `Cc1cc(C)c(C=O)c(C)c1` is higher in growth: 57.8% for the first, 83% for the second.

Compared with `COc1cc(NCCN(CC(C)C)C2CCCC2)c2ncccc2c1`, `CCN(CC)CCCC(C)Nc1cc(-c2cccc(OC(F)(F)F)c2)nc2ccc(N3CCCC3)cc12` (stereo not given) is lower in growth: 89.4% for the first, 66.5% for the second.

Going from `O=C1Nc2ccccc2/C1=N/c1nc(-c2ccc(Cl)cc2)cs1` to `COc1ccccc1/C=C1\COc2ccc(-c3ccccc3)cc2C1=O`, the growth falls from 90.8% to 42.2%.

First: CCCCCCC/C=C/[C@H]1O[C@]2(O)C(=O)C=C3C[C@@H](O[C@@H]4O[C@H](CO)[C@@H](O)C(O)[C@@H]4O)C[C@@H]3[C@H]2C=C1C (stereo not given in full)
Second: COc1cc(CNC(=O)CCCCC[P+](c2ccccc2)(c2ccccc2)c2ccccc2)c(OC)c2c1OCO2
The growth of the first is lower: 48.4% for the first, 68.5% for the second.

Going from `N#Cc1c(Nc2ccccc2)nn2cc(-c3nc4ccccc4s3)c(N)nc12` to `Cc1cc(C)n(Nc2nc3ccccc3[nH]c2=O)c(=O)c1C#N`, the growth rises from 55.9% to 79.5%.

First: COc1cccc(-c2nc3occn3c2-c2ccnc(NCCCNS(=O)(=O)c3cccc(F)c3)n2)c1
Second: CN1CCN(CCCNc2nccc(-c3c(-c4ccc(F)c(O)c4)nc4sccn34)n2)S1(=O)=O
The growth of the first is lower: 117% for the first, 122% for the second.

Going from `CN(C)CCCn1c2c(c3ccc(-c4ccn[nH]4)cc3c1=O)C(=O)c1ccccc1-2` to `CCCCCN1C=C/C(=C\C(=O)N(C)c2cccc3ccccc23)c2ccccc21`, the growth rises from 53.1% to 103%.

First: CC(=O)Nc1ccc(C(=O)Nc2cc(-c3ccccc3)ccc2N)cc1
Second: CC(O)(CO)c1ccccc1 (stereo not given)
The growth of the first is lower: 60.4% for the first, 92.5% for the second.

Going from `CCOC(=O)c1c(SC)nn(-c2cc(=O)[nH]c3ccc(Br)cc23)c1N` to `COc1cnccc1-c1nc2ccc3[nH]ncc3c2c2c1CCCC2`, the growth falls from 94% to 24.1%.

Compared with `CN1CCN(CC#CCNC(=O)[C@]23CCC(C)(C)C[C@H]2C2=CC[C@@H]4[C@@]5(C)Cc6c([nH]c7ccccc67)C(C)(C)[C@@H]5CC[C@@]4(C)[C@]2(C)CC3)CC1`, `O=CNc1cc(Cl)cc(Cl)c1` is higher in growth: 92.7% for the first, 104% for the second.

In the case of `Clc1nc(Cl)c2ncn(CC3(Cn4cnc5c(Cl)nc(Cl)nc54)COC3)c2n1`, the growth is reported as -96.6% (active).
In the case of `COC(=O)Nc1nc2ccc(C(=O)c3cccc(I)c3)cc2[nH]1`, the growth is reported as -15.3% (active).
For `CCCCCCOc1ccc(/C=N/Nc2cc(C)nc3ccc(Br)cc23)cc1`, the growth was -94.5% (active).
For `CCc1nc(C)cn1C(=O)OCc1nc2nc(Cl)nc(N3CCOCC3)c2[nH]1`, the growth was 1.78% (active).
For `COc1ccc(NC(=O)c2sc3nc(C)c(C(O)c4ccc(OC)cc4)cc3c2N)cc1` (stereo not given), the growth was -16% (active).
With `CC(=O)N1c2ccccc2NC2=C(C(=O)N(C)C2(C)C)C1C` (stereo not given) the growth was -3.29% (active).
With `CCN1C(=O)N(CC)C2C1NN=c1s/c(=C3\C(=O)Nc4ccccc43)c(=O)n12` (stereo not given) the growth was -13.6% (active).
With `Nc1c(C(=O)Nc2cccc3ccncc23)sc2nc3c(cc12)C(=O)CCC3` the growth was 9.48% (active).
In the case of `CCn1cc(C2NC(=O)c3ccccc3N2)c2cccc(C)c21` (stereo not given), the growth is reported as -26.9% (active).
`Cc1ccc(C2CC(c3cccc(Nc4ccncc4)c3)=NN2c2ccccc2)cc1` (stereo not given) was tested, and the growth was -95.6% (active).
In the case of `CC(=O)c1c[nH]c2ccc(-c3ccnc(Nc4ccc(NC(=O)C5CCCC5)c(CN5CCOCC5)c4)n3)cc12`, the growth is reported as -81.4% (active).
For `CCCC/C(=N\N=C(N)N)c1ccc(F)cc1`, the growth was -1.82% (active).
